The values that follow come from the supplement of paper PMC8728848.

Common to all, as to assay: glycan array binding signal (z-score within array); higher = stronger binding
Holding throughout (conditions): glycan notation: IUPAC condensed, linker removed

In experiment [1] the target is Fuc(a1-2)[Gal(a1-3)]Gal(b1-4)Glc. An outline of the steps:
(§1)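 The binding signal is a Z-score computed within each array. Data were drawn from 3228 arrays in the Consortium for Functional Glycomics database, restricted to those with a known protein sequence. Scores were averaged over arrays of the same protein sequence at different concentrations or buffers, and over linkers, and negative values can be taken as non-binding.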

Experiment [2] concerns the target Fuc(a1-2)[GalNAc(a1-3)]Gal(b1-4)[Fuc(a1-3)]GlcNAc. An outline of the steps:
as §1

The target of the next experiment is Fuc(a1-3)GlcNAc. An outline of the steps: as §1
Experiment [3] concerns the target Gal(b1-3)GalNAc(b1-3)Gal(a1-4)Gal(b1-4)Glc. An outline of the steps:
as §1

The target of experiment [4] is Gal(b1-3)[GlcNAc(b1-6)]GalNAc. An outline of the steps:
as §1

The target of experiment [5] is Gal(b1-3)[Neu5Ac(a2-6)]GalNAc. In outline:
as §1

The target in experiment [6] is Gal(b1-4)GalNAc(b1-3)[Fuc(a1-2)]Gal(b1-4)GlcNAc. In outline:
as §1

Experiment [7] has as its target GalNAc(b1-3)Gal(a1-4)Gal(b1-4)GlcNAc. An outline of the steps: as §1
For experiment [8], the target named is GlcNAc(b1-6)Gal(b1-4)GlcNAc. In outline: as §1
Experiment [9] deals with Man(a1-2)Man(a1-2)Man(a1-3)Man. In outline:
as §1

Experiment [10] concerns the target Neu5Ac(a2-3)Gal(b1-3)GalNAc(b1-3)Gal(a1-4)Gal(b1-4)Glc. An outline of the steps:
as §1

The target of experiment [11] is Neu5Ac(a2-3)Gal(b1-3)[Fuc(a1-4)]GlcNAc. In outline:
as §1

Experiment [12] has as its target Neu5Ac(a2-3)Gal(b1-4)GlcNAc(b1-3)Gal(b1-4)GlcNAc(b1-3)Gal(b1-4)GlcNAc. In outline: as §1
The target in experiment [13] is Neu5Ac(a2-3)Gal(b1-4)GlcNAc(b1-3)Gal(b1-4)[Fuc(a1-3)]GlcNAc. In outline:
as §1

Experiment [14] deals with Neu5Ac(a2-3)[Neu5Ac(a2-6)]GalNAc. In outline: as §1
Experiment [15] has as its target Neu5Ac(a2-6)GalNAc(b1-4)GlcNAc. An outline of the steps: as §1
Experiment [16] deals with Neu5Gc(a2-3)Gal(b1-3)[Fuc(a1-4)]GlcNAc. An outline of the steps:
as §1

The target in experiment [17] is Neu5Gc(a2-3)Gal(b1-4)GlcNAc. In outline: as §1

Many of the other results were omitted from the sample, so the strongest signals are more common in it than they were.

B1: HMGB1 (Rattus norvegicus), P63159 (protein)
chain: MGKGDPKKPRGKMSSYAFFVQTCREEHKKKHPDASVNFSEFSKKCSERWKTMSAKEKGKFEDMAKADKARYEREMKTYIPPKGETKKKFKDPNAPKRPPSAFFLFCSEYRPKIKGEHPGLSIGDVAKKLGEMWNNTAADDKQPYEKKAAKLKEKYEKDIAAYRAKGKPDAAKKGVVKAEKSKKKKEEEDDEEDEEDEEEEEEEEDEDEEEDDDDE
On to B1, for which the “glycan array binding signal (z-score)” value in experiment [1] is 0.151; in experiment [2] it was -0.019; with Fuc(a1-3)GlcNAc it was 9.99; in experiment [3] it was -0.447; in [4] it was -0.335; in [5] it was -0.379. In addition, the “glycan array binding signal (z-score)” value is -0.322 in [6]; 2.44 in [7]; 2.57 in [8]; -0.58 in experiment [9]; -0.21 in [10]; -0.164 in [11]. Further, the “glycan array binding signal (z-score)” value in [12] is -0.169; in [13], 2.06; in experiment [14], -0.263; in experiment [15], 2.1; in [16], 2.69; in experiment [17] it was 0.031.
